# Source: the supplement of paper PMC8728848
# The sample as a whole holds a higher share of the strongest signals than the screen did.
# How the values were obtained:
# Assay in all cases: glycan array binding signal (z-score within array); higher = stronger binding
# Conditions in all cases: glycan notation: IUPAC condensed, linker removed
# Fuc(a1-2)Gal = target: Fuc(a1-2)Gal
# In short: (§1)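 Columns mapping to the same glycan were averaged after glycan names were converted to IUPAC-condensed notation. The data come from 3228 arrays in the Consortium for Functional Glycomics database, limited to those with an available protein sequence. Binding is reported as a within-array Z-score averaged across arrays of one protein sequence and across linkers.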
# [1] = target: Fuc(a1-2)Gal(b1-3)GlcNAc(b1-2)Man(a1-3)[Fuc(a1-2)Gal(b1-3)GlcNAc(b1-2)Man(a1-6)]Man(b1-4)GlcNAc(b1-4)GlcNAc
# In short: as §1
# [2] = target: Fuc(a1-2)Gal(b1-3)GlcNAc(b1-3)[Gal(b1-4)GlcNAc(b1-6)]Gal(b1-4)Glc
# In short: as §1
# [3] = target: Fuc(a1-2)Gal(b1-3)[Fuc(a1-4)]GlcNAc(b1-2)Man(a1-3)[Fuc(a1-2)Gal(b1-3)[Fuc(a1-4)]GlcNAc(b1-2)Man(a1-6)]Man(b1-4)GlcNAc(b1-4)[Fuc(a1-6)]GlcNAc(b1-4)[Fuc(a1-6)]GlcNAc
# In short: as §1
# [4] = target: Fuc(a1-2)Gal(b1-4)GlcNAc(b1-2)[Fuc(a1-2)Gal(b1-4)GlcNAc(b1-4)]Man(a1-3)[Fuc(a1-2)Gal(b1-4)GlcNAc(b1-2)Man(a1-6)]Man(b1-4)GlcNAc(b1-4)GlcNAc
# In short: as §1
# [5] = target: Fuc(a1-2)Gal(b1-4)GlcNAc(b1-6)GalNAc
# In short: as §1
# [6] = target: Fuc(a1-2)Gal(b1-4)[Fuc(a1-3)]GlcNAc(b1-2)Man(a1-3)[Fuc(a1-2)Gal(b1-4)[Fuc(a1-3)]GlcNAc(b1-2)Man(a1-6)]Man(b1-4)GlcNAc(b1-4)[Fuc(a1-6)]GlcNAc
# In short: as §1
# Fuc(a1-2)Gal6S(b1-4)Glc = target: Fuc(a1-2)Gal6S(b1-4)Glc
# In short: as §1
# [7] = target: Fuc(a1-2)[Gal(a1-3)]Gal(b1-3)GlcNAc(b1-6)GalNAc
# In short: as §1
# [8] = target: Fuc(a1-2)[Gal(a1-3)]Gal(b1-4)GlcNAc(b1-3)GalNAc
# In short: as §1
# [9] = target: Fuc(a1-2)[Gal(a1-3)]Gal(b1-4)[Fuc(a1-3)]GlcNAc(b1-3)GalNAc
# In short: as §1
# [10] = target: Fuc(a1-2)[GalNAc(a1-3)]Gal
# In short: as §1
# [11] = target: Fuc(a1-2)[GalNAc(a1-3)]Gal(b1-3)GlcNAc
# In short: as §1
# [12] = target: Fuc(a1-2)[GalNAc(a1-3)]Gal(b1-4)GlcNAc
# In short: as §1
# [13] = target: Fuc(a1-2)[GalNAc(a1-4)]Gal(b1-4)GlcNAc
# In short: as §1
# [14] = target: Gal(a1-3)[Gal(a1-4)]Gal(b1-4)GlcNAc
# In short: as §1
# [15] = target: Gal(a1-4)Gal(b1-4)GlcNAc(b1-3)Gal(b1-4)Glc
# In short: as §1
# Gal(b1-3)Gal(b1-4)GlcNAc = target: Gal(b1-3)Gal(b1-4)GlcNAc
# In short: as §1
# [16] = target: Gal(b1-3)GalNAc(b1-4)Gal(b1-4)Glc
# In short: as §1
# [17] = target: Gal(b1-3)GlcNAc(b1-2)Man(a1-3)[GlcNAc(b1-4)][Gal(b1-3)GlcNAc(b1-2)Man(a1-6)]Man(b1-4)GlcNAc(b1-4)GlcNAc
# In short: as §1
# [18] = target: Gal(b1-3)GlcNAc(b1-2)[Gal(b1-3)GlcNAc(b1-6)]Man(a1-6)[Gal(b1-3)GlcNAc(b1-2)Man(a1-3)]Man(b1-4)GlcNAc(b1-4)GlcNAc
# In short: as §1
# [19] = target: Gal(b1-3)GlcNAc(b1-3)Gal(b1-4)GlcNAc(b1-2)Man(a1-3)[Gal(b1-3)GlcNAc(b1-3)Gal(b1-4)GlcNAc(b1-2)Man(a1-6)]Man(b1-4)GlcNAc(b1-4)GlcNAc
# In short: as §1
# [20] = target: Gal(b1-3)[Fuc(a1-4)]GlcNAc(b1-2)Man
# In short: as §1
# [21] = target: Gal(b1-3)[Fuc(a1-4)]GlcNAc(b1-2)Man(a1-3)[Gal(b1-3)[Fuc(a1-4)]GlcNAc(b1-2)Man(a1-6)]Man(b1-4)GlcNAc(b1-4)[Fuc(a1-6)]GlcNAc
# In short: as §1
# [22] = target: Gal(b1-4)GalNAc(b1-3)[Fuc(a1-2)]Gal(b1-4)GlcNAc
# In short: as §1
# [23] = target: Gal(b1-4)GlcNAc(b1-2)Man(a1-3)[Man(a1-6)]Man(b1-4)GlcNAc(b1-4)GlcNAc
# In short: as §1
# [24] = target: Gal(b1-4)GlcNAc(b1-2)[Gal(b1-4)GlcNAc(b1-6)]Man(a1-6)[GlcNAc(b1-4)][Gal(b1-4)GlcNAc(b1-2)Man(a1-3)]Man(b1-4)GlcNAc(b1-4)GlcNAc
# In short: as §1
# [25] = target: Gal(b1-4)GlcNAc(b1-3)Gal(b1-3)GalNAc
# In short: as §1
# [26] = target: Gal(b1-4)GlcNAc(b1-3)Gal(b1-4)GlcNAc(b1-2)Man(a1-3)[Gal(b1-4)GlcNAc(b1-3)Gal(b1-4)GlcNAc(b1-2)Man(a1-6)]Man(b1-4)GlcNAc(b1-4)GlcNAc
# In short: as §1
# [27] = target: Gal(b1-4)GlcNAc(b1-3)Gal(b1-4)GlcNAc(b1-3)Gal(b1-4)GlcNAc(b1-3)Gal(b1-4)GlcNAc(b1-3)Gal(b1-4)GlcNAc(b1-2)[Gal(b1-4)GlcNAc(b1-3)Gal(b1-4)GlcNAc(b1-3)Gal(b1-4)GlcNAc(b1-3)Gal(b1-4)GlcNAc(b1-3)Gal(b1-4)GlcNAc(b1-6)]Man(a1-6)[Gal(b1-4)GlcNAc(b1-3)Gal(b1-4)GlcNAc(b1-3)Gal(b1-4)GlcNAc(b1-3)Gal(b1-4)GlcNAc(b1-3)Gal(b1-4)GlcNAc(b1-2)Man(a1-3)]Man(b1-4)GlcNAc(b1-4)[Fuc(a1-6)]GlcNAc
# In short: as §1
# [28] = target: Gal(b1-4)GlcNAc(b1-3)[Gal(b1-4)GlcNAc(b1-6)]Gal(b1-4)GlcNAc
# In short: as §1
# Gal3S(b1-4)Glc = target: Gal3S(b1-4)Glc
# In short: as §1
# Gal6S(b1-3)GlcNAc = target: Gal6S(b1-3)GlcNAc
# In short: as §1
# [29] = target: GalNAc(a1-3)GalNAc(b1-3)Gal(a1-4)Gal(b1-4)Glc
# In short: as §1
# GalNAc(b1-3)GalNAc = target: GalNAc(b1-3)GalNAc
# In short: as §1
# [30] = target: GalNAc(b1-4)GlcNAc(b1-2)Man(a1-3)[GalNAc(b1-4)GlcNAc(b1-2)Man(a1-6)]Man(b1-4)GlcNAc(b1-4)GlcNAc
# In short: as §1
# Glc(a1-6)Glc(a1-6)Glc = target: Glc(a1-6)Glc(a1-6)Glc
# In short: as §1
# Glc(b1-6)Glc = target: Glc(b1-6)Glc
# In short: as §1
# [31] = target: GlcNAc(a1-4)Gal(b1-4)GlcNAc(b1-3)Gal(b1-4)[Fuc(a1-3)]GlcNAc(b1-3)Gal(b1-4)[Fuc(a1-3)]GlcNAc
# In short: as §1
# [32] = target: GlcNAc(b1-3)Gal(b1-4)GlcNAc(b1-2)Man(a1-3)[GlcNAc(b1-3)Gal(b1-4)GlcNAc(b1-2)Man(a1-6)]Man(b1-4)GlcNAc(b1-4)[Fuc(a1-6)]GlcNAc
# In short: as §1
# [33] = target: GlcNAc(b1-3)Gal(b1-4)GlcNAc(b1-3)Gal(b1-4)GlcNAc(b1-2)[GlcNAc(b1-3)Gal(b1-4)GlcNAc(b1-3)Gal(b1-4)GlcNAc(b1-6)]Man(a1-6)[GlcNAc(b1-3)Gal(b1-4)GlcNAc(b1-3)Gal(b1-4)GlcNAc(b1-2)Man(a1-3)]Man(b1-4)GlcNAc(b1-4)[Fuc(a1-6)]GlcNAc
# In short: as §1
# Man(a1-2)Man(a1-3)Man = target: Man(a1-2)Man(a1-3)Man
# In short: as §1
# [34] = target: Man(a1-3)[Man(a1-6)]Man(a1-6)[Man(a1-2)Man(a1-3)]Man(b1-4)GlcNAc(b1-4)GlcNAc
# In short: as §1
# Man(b1-4)GlcNAc = target: Man(b1-4)GlcNAc
# In short: as §1
# [35] = target: Neu5Ac(a2-3)Gal(b1-3)GalNAc6S
# In short: as §1
# [36] = target: Neu5Ac(a2-3)Gal(b1-4)GlcNAc(b1-2)Man(a1-3)[Neu5Ac(a2-3)Gal(b1-4)GlcNAc(b1-2)Man(a1-6)]Man(b1-4)GlcNAc(b1-4)GlcNAc
# In short: as §1
# [37] = target: Neu5Ac(a2-6)Gal(b1-4)GlcNAc(b1-3)Gal(b1-4)GlcNAc(b1-3)Gal(b1-4)GlcNAc(b1-2)Man(a1-3)[Neu5Ac(a2-6)Gal(b1-4)GlcNAc(b1-3)Gal(b1-4)GlcNAc(b1-3)Gal(b1-4)GlcNAc(b1-2)Man(a1-6)]GalNAc
# In short: as §1
# [38] = target: Neu5Ac(a2-6)Gal(b1-4)GlcNAc(b1-3)Gal(b1-4)GlcNAc(b1-6)[Gal(b1-3)]GalNAc
# In short: as §1
# [39] = target: Neu5Ac(a2-8)Neu5Ac(a2-3)Gal(b1-4)GlcNAc
# In short: as §1
# [40] = target: Neu5Ac(a2-8)Neu5Gc(a2-3)Gal(b1-4)GlcNAc
# In short: as §1
binder,measurement,setting,value
PX14343I-pdi-501-30-501 (Parabacteroides distasonis) (protein) SDQYSTETFWKTKEHASAGIMGCYNALKLWRSLHTMEFDMLTANAMPYNEANGTQAIGKGEHLSTTALIGSLWKNCYVGIGRTNTFIANVGGVDMDESEKAKMVGEAKFLRAFYYLSLVDKFGGVPLIIDAPNADEQAELPRNSKEEVVNQIVKDLEEAAAVLPDTYASSDLGRATKGAALALKARTLLYNSRWAEAAQAAKQVMESGVYQLFNDYRHFFSEDNKYNCEVIFDIEAKLPEYPTDYDQNIWRLNRPAPLKELVDTYLCVDGKTIEESPLYDPTRPYENRDPRLLKSIVCIGYPYLGKTITKEDVATTGFGVKKYTSYEDDVTIPLVERSAFNFILIRYAEVLLTYAEAQNEASGPDQSVYDAINQLRRRPDINMPEVPKGLTKDQMREVIRRERRIELTFEGLYYSDILRWKTAEKENNGMMHNYEGIEVVKRSFNPKRDYLWPIPYNQTVLNPNLEQNPNWD,glycan array binding signal (z-score),Fuc(a1-2)Gal,-0.249
same,glycan array binding signal (z-score),[1],1.95
same,glycan array binding signal (z-score),[2],-0.005
same,glycan array binding signal (z-score),[3],-1.15
same,glycan array binding signal (z-score),[4],1.69
same,glycan array binding signal (z-score),[5],-1.54
same,glycan array binding signal (z-score),[6],2.6
same,glycan array binding signal (z-score),Fuc(a1-2)Gal6S(b1-4)Glc,0.082
same,glycan array binding signal (z-score),[7],-0.008
same,glycan array binding signal (z-score),[8],0.362
same,glycan array binding signal (z-score),[9],-0.205
same,glycan array binding signal (z-score),[10],-0.237
same,glycan array binding signal (z-score),[11],0.35
same,glycan array binding signal (z-score),[12],-0.707
same,glycan array binding signal (z-score),[13],-0.33
same,glycan array binding signal (z-score),[14],2.67
same,glycan array binding signal (z-score),[15],-0.408
same,glycan array binding signal (z-score),Gal(b1-3)Gal(b1-4)GlcNAc,-0.375
same,glycan array binding signal (z-score),[16],-0.713
same,glycan array binding signal (z-score),[17],0.623
same,glycan array binding signal (z-score),[18],1.55
same,glycan array binding signal (z-score),[19],0.741
same,glycan array binding signal (z-score),[20],0.532
same,glycan array binding signal (z-score),[21],1.6
same,glycan array binding signal (z-score),[22],-0.377
same,glycan array binding signal (z-score),[23],-0.562
same,glycan array binding signal (z-score),[24],-0.439
same,glycan array binding signal (z-score),[25],-0.11
same,glycan array binding signal (z-score),[26],1.61
same,glycan array binding signal (z-score),[27],1.86
same,glycan array binding signal (z-score),[28],-0.2
same,glycan array binding signal (z-score),Gal3S(b1-4)Glc,0.301
same,glycan array binding signal (z-score),Gal6S(b1-3)GlcNAc,0.19
same,glycan array binding signal (z-score),[29],0.12
same,glycan array binding signal (z-score),GalNAc(b1-3)GalNAc,1.96
same,glycan array binding signal (z-score),[30],-0.398
same,glycan array binding signal (z-score),Glc(a1-6)Glc(a1-6)Glc,0.049
same,glycan array binding signal (z-score),Glc(b1-6)Glc,-0.768
same,glycan array binding signal (z-score),[31],1.69
same,glycan array binding signal (z-score),[32],4.66
same,glycan array binding signal (z-score),[33],1.77
same,glycan array binding signal (z-score),Man(a1-2)Man(a1-3)Man,0.611
same,glycan array binding signal (z-score),[34],0.28
same,glycan array binding signal (z-score),Man(b1-4)GlcNAc,-0.706
same,glycan array binding signal (z-score),[35],-0.135
same,glycan array binding signal (z-score),[36],-0.301
same,glycan array binding signal (z-score),[37],2.21
same,glycan array binding signal (z-score),[38],0.989
same,glycan array binding signal (z-score),[39],-0.464
same,glycan array binding signal (z-score),[40],18.3
